From PubChem BioAssay (NCATS) come the findings set out here.

Experiment [1] is described as follows: qHTS of pediatric cancer cell lines to identify multiple opportunities for drug repurposing: Confirmatory screen for LAN-5 cells (AID 1347113). Further: nearly all actives have a fitted effect of over 65% in size. Further: potency means the concentration at half of the fitted maximal effect. The conditions noted are these: LAN-5 neuroblastoma cell viability; series mostly up to 45.9 µM. The gist of the method: (§1)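 Cells (500-1,000/well) in growth media were settled 5 h at 37 degrees C, then given compounds for 48 h. Viability was read as CellTiter-Glo luminescence. Primary runs used MIPE at 11 points (0.78 nM-46 µM) and NPC at 8 points (0.59 nM-46 µM); follow-ups used 11 points.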
On the technique in general: Quantitative high-throughput screening tests each substance at several concentrations.

Experiment [2] is described as follows: qHTS of pediatric cancer cell lines to identify multiple opportunities for drug repurposing: Confirmatory screen for DAOY cells (AID 1347114). Further: nearly all actives have a fitted effect of over 65% in size. Further: potency means the concentration at half of the fitted maximal effect. The conditions noted are these: DAOY medulloblastoma cells viability, cytotoxicity qHTS; series mostly up to 45.9 µM. The gist of the method:
(§2)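 Viability measured as metabolically active cells via CellTiter-Glo luminescence following 48 hours of compound exposure, 11-point dilutions in confirmatory testing. 500-1,000 cells/well plated 5 hours before dosing; controls were DMSO and 2.3 µM bortezomib.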

The nature of experiment [3]: qHTS of pediatric cancer cell lines to identify multiple opportunities for drug repurposing: Confirmatory screen for SJ-GBM2 cells (AID 1347116). Further: nearly all actives have a fitted effect of over 60% in size. Further: potency means the concentration at half of the fitted maximal effect. Particulars: SJ-GBM2 glioblastoma cells, viability; series mostly up to 45.9 µM. The method, boiled down:
as §2

Experiment [4] is described as follows: qHTS of pediatric cancer cell lines to identify multiple opportunities for drug repurposing: Confirmatory screen for MG 63 (6-TG R) cells (AID 1347119). Further: nearly all actives have a fitted effect of over 55% in size. Further: potency means the concentration at half of the fitted maximal effect. Particulars: MG-63 (6-TG resistant) osteosarcoma viability; series mostly up to 45.9 µM. The gist of the method: as §1
Experiment [5] in a line: qHTS of pediatric cancer cell lines to identify multiple opportunities for drug repurposing: Confirmatory screen for control Hh wild type fibroblast cells (AID 1347121). Further: nearly all actives have a fitted effect of over 70% in size. Particulars: viability qHTS; series mostly up to 45.9 µM. The method, boiled down:
as §1

Experiment [6] in a line: qHTS of pediatric cancer cell lines to identify multiple opportunities for drug repurposing: Confirmatory screen for U-2 OS cells (AID 1347122). Further: nearly all actives have a fitted effect of over 65% in size. Further: potency means the concentration at half of the fitted maximal effect. Particulars: U-2 OS osteosarcoma cell viability; series mostly up to 45.9 µM. The gist of the method: as §1
The nature of experiment [7]: qHTS of pediatric cancer cell lines to identify multiple opportunities for drug repurposing: Confirmatory screen for Rh41 cells (AID 1347123).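 Further: 48 h compound exposure; nearly all actives have a fitted effect of over 60% in size.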 Further: potency means the concentration at half of the fitted maximal effect. Particulars: Rh41 rhabdomyosarcoma cells, viability/cytotoxicity qHTS; series mostly up to 45.9 µM. The method, boiled down:
as §1

Experiment [8] can be described thus: qHTS of pediatric cancer cell lines to identify multiple opportunities for drug repurposing: Confirmatory screen for Rh30 cells (AID 1347126). Further: nearly all actives have a fitted effect of over 55% in size. Further: potency means the concentration at half of the fitted maximal effect. The conditions noted are these: Rh30 rhabdomyosarcoma cell viability; series mostly up to 45.9 µM. The method, boiled down: as §1
Experiment [9] in a line: qHTS of pediatric cancer cell lines to identify multiple opportunities for drug repurposing: Confirmatory screen for Saos-2 cells (AID 1347127). Further: nearly all actives have a fitted effect of over 60% in size. Further: potency means the concentration at half of the fitted maximal effect. Particulars: Saos-2 osteosarcoma cell viability; series mostly up to 45.9 µM. The gist of the method: as §1
The target in experiment [10] is N-terminal Xaa-Pro-Lys N-methyltransferase 1 (Homo sapiens) (UniProt Q9BV86). The experiment can be described thus: qHTS Assay for Inhibitors of N-terminal methyltransferase 1 (NTMT1): LOPAC validation of the NTMT1 SAHH-coupled ThioGlo3 Assay (AID 1347143). Further: potency means the concentration at half of the fitted maximal effect; nearly all actives have a fitted effect of over 70% in size. Particulars: recombinant NTMT1, SAHH-coupled ThioGlo3 fluorescence; series mostly up to 114 µM. The method, boiled down: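 Fluorescence read-out (excitation 340nm, emission 450nm) of SAH-derived thiol, measured via SAHH coupling and ThioGlo3, taken immediately and after a 30 min room-temperature reaction, then normalized to the background read. Enzyme: NTMT1 at 125nM; cofactor SAM 100uM in the added reagent.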
Sequence of N-terminal Xaa-Pro-Lys N-methyltransferase 1 (Homo sapiens) (Q9BV86 whole entry, looked up): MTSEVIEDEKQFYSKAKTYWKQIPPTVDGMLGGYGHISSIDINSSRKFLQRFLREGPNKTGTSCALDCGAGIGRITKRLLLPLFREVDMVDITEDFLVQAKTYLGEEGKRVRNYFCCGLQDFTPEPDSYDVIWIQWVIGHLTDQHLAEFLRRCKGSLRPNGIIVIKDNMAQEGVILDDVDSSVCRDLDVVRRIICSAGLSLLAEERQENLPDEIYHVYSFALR

For experiment [11], the system named is Zika virus NS2B-NS3 protease (unlinked). The experiment can be described thus: Optimization of GU AMC qHTS for Zika virus inhibitors: Unlinked NS2B-NS3 protease assay (AID 1347151). Further: nearly all actives have a fitted effect of over 80% in size. Particulars: recombinant ZIKV NS2B-NS3 protease, fluorogenic AMC substrate; series mostly up to 52.5 µM. The gist of the method:
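Unlinked protease (25 nM final); buffer 10 mM Tris-HCl pH 8.0 + 0.01% Tween 20; AMC substrate; 15 min RT, dark; Δfluorescence normalized to no-inhibitor/no-enzyme controls; 4-parameter Hill fit.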

Experiment [12] is described as follows: qHTS of pediatric cancer cell lines to identify multiple opportunities for drug repurposing: Confirmatory screen for BT-12 cells (AID 1347112). Further: nearly all actives have a fitted effect of over 55% in size. Further: potency means the concentration at half of the fitted maximal effect. Particulars: BT-12 rhabdoid tumor cells, viability; series mostly up to 45.9 µM. The gist of the method:
as §1

The nature of experiment [13]: qHTS of pediatric cancer cell lines to identify multiple opportunities for drug repurposing: Confirmatory screen for NB-EBc1 cells (AID 1347115).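 Further: cells exposed to compound for 48 h before the viability read; nearly all actives have a fitted effect of over 45% in size.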 Further: potency means the concentration at half of the fitted maximal effect. Particulars: NB-EBc1 neuroblastoma cells, viability (cytotoxicity); series mostly up to 45.9 µM. The method, boiled down:
as §1

Experiment [14] can be described thus: qHTS of pediatric cancer cell lines to identify multiple opportunities for drug repurposing: Confirmatory screen for Rh18 cells (AID 1347125). Further: nearly all actives have a fitted effect of over 55% in size. Further: potency means the concentration at half of the fitted maximal effect. The conditions noted are these: Rh18 rhabdomyosarcoma cells, viability; series mostly up to 45.9 µM. The gist of the method: as §1
The nature of experiment [15]: qHTS of pediatric cancer cell lines to identify multiple opportunities for drug repurposing: Confirmatory screen for OHS-50 cells (AID 1347128). Further: potency means the concentration at half of the fitted maximal effect. The conditions noted are these: OHS-50 osteosarcoma cells viability; series mostly up to 45.9 µM. The method, boiled down:
as §1

The test system of experiment [16] is Zika virus NS2B-NS3 protease. The experiment can be described thus: Primary screen GU AMC qHTS for Zika virus inhibitors (AID 1347154). Further: nearly all actives have a fitted effect of over 70% in size. Further: potency means the concentration at half of the fitted maximal effect. The conditions noted are these: Zika NS2B-NS3 unlinked protease, AMC fluorogenic substrate; series mostly up to 54.1 µM. The gist of the method:
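Unlinked Zika NS2B hydrophilic domain/NS3 protease domain noncovalent complex (25 nM final) in 10 mM Tris-HCl pH 8.0, 0.01% Tween 20, with AMC peptide substrate. Fluorescence (ex 340, em 450 nm) change over 15 min, room temperature; percent inhibition fitted to 4-parameter Hill equation.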

Experiment [17] has as its target Furin (Homo sapiens) (UniProt P09958). The experiment is described as follows: Furin counterscreen qHTS for Zika virus inhibitors (AID 1347149).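 Further: purified recombinant full-length human furin enzyme at 5 nM; fluorescence gain from furin cutting a BOC-RVRR-AMC peptide substrate over 15 min; top concentration of the series differs between compounds; nearly all actives have a fitted effect of over 70% in size.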 The conditions noted are these: furin enzymatic counterscreen, fluorogenic substrate; series mostly up to 57.5 µM. The gist of the method:
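Fluorogenic cleavage of BOC-RVRR-AMC (2 microM final, Km ~15 µM) was monitored (ex 340, em 450 nm) at 37C after 15 min RT preincubation of 5 nM furin with compounds in HEPES pH 7.0 buffer with CaCl2 and Triton X-100. Percent inhibition was fitted to a 4-parameter Hill curve.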
(A counterscreen serves to expose hits that act by an unwanted route or on another target.)

The test system of experiment [18] is Zika virus NS2B-NS3 protease (linked construct). The experiment is described as follows: Confirmatory screen NINDS AMC qHTS for Zika virus inhibitors (AID 1347152). Particulars: Purified linked NS2B-NS3, AMC substrate fluorescence; series mostly up to 56.6 µM. The method, boiled down: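 Enzyme (1 nM, linked construct) was preincubated with compound for 15 minutes at room temperature in 10 mM Tris-HCl pH 8.0 with 0.01% Tween 20. Bz-Nle-Lys-Arg-Arg-AMC was then added to 10 microM, and AMC fluorescence was recorded immediately and after 15 minutes.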

The test system of experiment [19] is Zika virus NS2B-NS3 protease (unlinked complex). The experiment is described as follows: Confirmatory screen GU AMC qHTS for Zika virus inhibitors (AID 1347153). Particulars: Recombinant NS2B-NS3 protease, AMC substrate fluorescence; series mostly up to 57.1 µM. The method, boiled down: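 Compounds were preincubated 15 min at room temperature with 25 nM noncovalent NS2B-NS3 protease at pH 8.0; AMC substrate added at 10 microM and 15-min fluorescence gain (340/450 nm) converted to percent inhibition, fitted 4-parameter.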

Where “and” joins values, the source holds several entries; their conditions need not be identical. Equal entries are not always repeated. Inconclusive results are not listed. Calls of active or inactive are those of the source. The call rests on the fitted dose curve; in most records, active means well fitted curve in the direction sought with a large enough effect; inconclusive means small, poorly fitted or top-dose-only effect, or another doubt; inactive means no such curve, though single readings can be large; an effect the other way counts as inactive or inconclusive.

Sequence of Furin (Homo sapiens) (P09958 whole entry, looked up): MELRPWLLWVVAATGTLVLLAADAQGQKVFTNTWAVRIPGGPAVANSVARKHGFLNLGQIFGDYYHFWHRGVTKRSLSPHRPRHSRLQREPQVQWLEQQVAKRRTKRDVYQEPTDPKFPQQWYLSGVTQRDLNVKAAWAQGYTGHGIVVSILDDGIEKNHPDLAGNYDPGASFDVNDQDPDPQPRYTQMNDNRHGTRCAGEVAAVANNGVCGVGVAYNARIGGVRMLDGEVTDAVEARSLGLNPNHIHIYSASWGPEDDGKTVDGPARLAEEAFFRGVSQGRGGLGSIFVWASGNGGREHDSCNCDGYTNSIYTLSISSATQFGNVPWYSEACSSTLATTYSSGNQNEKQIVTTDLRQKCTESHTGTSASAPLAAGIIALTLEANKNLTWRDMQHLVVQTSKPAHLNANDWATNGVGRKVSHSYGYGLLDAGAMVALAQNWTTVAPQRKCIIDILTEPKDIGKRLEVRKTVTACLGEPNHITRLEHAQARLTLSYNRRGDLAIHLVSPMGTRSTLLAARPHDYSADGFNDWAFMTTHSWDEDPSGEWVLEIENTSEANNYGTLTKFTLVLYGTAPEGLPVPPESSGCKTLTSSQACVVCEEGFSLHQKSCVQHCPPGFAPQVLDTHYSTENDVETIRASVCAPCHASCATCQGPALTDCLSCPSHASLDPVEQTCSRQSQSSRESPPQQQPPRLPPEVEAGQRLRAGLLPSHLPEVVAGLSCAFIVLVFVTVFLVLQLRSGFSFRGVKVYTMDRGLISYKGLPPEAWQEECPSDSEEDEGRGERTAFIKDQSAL

As to `CCN(CC)C(=S)SSC(=S)N(CC)CC`, the Potency in experiment [1] was 0.147 µM (active); in experiment [2] it was 9.27 µM (active); in [3], 1.31 µM (active); in [6], 11.7 µM (active); in experiment [7] it was 0.261 µM (active); in experiment [9], 16.5 µM (active). Moreover, the Potency in experiment [10] was 4.47 µM (active). Further, the Potency entry in [4], in experiment [5], in [8] and in experiment [11] was “inactive” in each case.

Take `CC(S)C(=O)NCC(=O)O` (configuration not stated): the Potency entry in experiment [12], in experiment [1], in [13], in [4], in [5] and in experiment [14] was “inactive” in each case. The Potency result in [9], in experiment [15] and in experiment [16] was “inactive” throughout. Besides, the Potency in [8] was 10.4 µM (active).

As to `CCN(CC)CCOc1ccc(Nc2ncc3cc(-c4c(Cl)cccc4Cl)c(=O)n(C)c3n2)cc1`, the Potency in [12] was 11.7 µM (active); in experiment [2], 1.65 µM (active); in experiment [13] it was 18.5 µM (active); in experiment [3], 2.33 µM (active); in experiment [4], 0.261 µM (active); in [6], 0.657 µM (active). Also, the Potency is 9.27 µM (active) in experiment [7]; 14.7 µM (active) in [14]; 7.37 µM (active) in [8]; 1.47 µM (active) in experiment [9]; 1.31 µM (active) in [15]. Moreover, the Potency entry in experiment [11] and in [16] was “inactive” throughout.

In the case of `C=C(c1ccc(C(=O)O)cc1)c1cc2c(cc1C)C(C)(C)CCC2(C)C`, the Potency entry in [12], in experiment [1], in experiment [2], in experiment [13], in experiment [4] and in experiment [5] was “inactive” each time. Moreover, the Potency entry in [7], in experiment [14], in experiment [15] and in experiment [17] was “inactive” in each case. Moreover, the Potency in experiment [18] was 19.2 µM (active); in experiment [19], 19.2 µM (active) and 21.5 µM (active); in experiment [16] it was 9.61 µM (active) and 14.4 µM (active).

In the case of `O=C1c2c(O)cc(O)cc2OC(c2ccc(O)c(O)c2)C1O` (configuration not stated), the Potency result in experiment [12], in [1], in experiment [2], in [13], in experiment [3] and in [4] was “inactive” each time. Besides, the Potency entry in experiment [5], in experiment [6], in [7], in experiment [14], in experiment [8] and in [9] was “inactive” in each case. Further, the Potency entry in experiment [15] and in experiment [11] was “inactive” each time. For the same molecule, in [10], the Potency was 25.1 µM (active).

As for `Nc1ncn([C@H]2C[C@H](O)[C@@H](CO)O2)c(=O)n1`, the Potency entry in experiment [12], in [1], in experiment [2], in [13], in [3] and in [4] was “inactive” in each case. Moreover, the Potency result in [5], in experiment [6], in experiment [7], in experiment [14], in experiment [8] and in [9] was “inactive” each time. The Potency entry in [15] and in [16] was “inactive” throughout.

For `Cc1cc(C2CCCCC2)n(O)c(=O)c1`, the Potency was 5.85 µM (active) in experiment [1], 16.5 µM (active) in [13], 20.8 µM (active) in [4] and 8.27 µM (active) in experiment [8]. Also, the Potency entry in [3] and in [16] was “inactive” throughout.
